Assay results as given in PubChem BioAssay (Tox21).
Inconclusive results are not listed. Activity calls are given as the source filed them. Unless noted, the call rests on the fitted dose curve; in most records, active means well fitted curve in the direction sought with a large enough effect in the repeat runs; inconclusive means weak or mixed curves; inactive means no such curve, though single readings can be large; an effect the other way counts as inactive or inconclusive.

Tests used:
[1] = qHTS assay for small molecule agonists of the p53 signaling pathway (AID 651631; calls by dose curve; further: nearly all actives have a fitted effect of over 15% in size)
How it was run: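 Quantitative high-throughput format: 4,000 p53RE-bla HCT-116 cells/well, 5 h pre-incubation, 16 h compound exposure at 37 °C, 2 h room-temperature substrate step, fluorescence intensity measured.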

[2] = qHTS assay for small molecules that induce genotoxicity in human embryonic kidney cells expressing luciferase-tagged ATAD5 (AID 651632); further: nearly all actives have a fitted effect of over 15% in size
How it was run: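 Concentration-response screen for ATAD5 upregulation in HEK293T luciferase reporter cells; 16 hr treatment at 37C, then luminescence after 30 min with Amplite at room temperature.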

[3] = qHTS assay for small molecule agonists of the p53 signaling pathway - cell viability (AID 651633; calls by dose curve;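 further: p53RE-bla HCT reporter cells with a stable beta-lactamase p53 reporter; series mostly up to about 83 µM; nearly all actives have a fitted effect of over 30% in size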)
How it was run: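 p53RE-bla cells were treated with compound for 16 hours at 37 C. Cytotoxicity was then measured as CellTiter-Glo luminescence after 30 min at room temperature.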

[4] = qHTS assay for small molecules that induce genotoxicity in human embryonic kidney cells expressing luciferase-tagged ATAD5 - cell viability (AID 651634; calls by dose curve; further: nearly all actives have a fitted effect of over 25% in size)
How it was run: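 15.5 hr compound or vehicle exposure of HEK293T cells expressing luciferase-tagged ATAD5 at 37C; live-cell protease activity is read by fluorescence after 30 min of CellTiter-Fluor.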

[5] = qHTS assay to test for compound auto fluorescence at 590 nm (red) in HepG2 cells (AID 720674)
How it was run: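 Fluorescence at 590 nm emission following 540 nm excitation was recorded from HepG2 wells one hour after compound transfer, with DMSO-only wells as vehicle and Rose Bengal sodium equivalency as the scale.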

[6] = qHTS assay to test for compound auto fluorescence at 535 nm (green) in HepG2 cells (AID 720675)
[7] = qHTS assay to test for compound auto fluorescence at 460 nm (blue) in HEK293 cells (AID 720678)
How it was run: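 HEK293 cells (2,000 per well, medium with 10% dialyzed FBS) attached for 4-5 hr at 37C, then received compound and stood overnight at 37C, 5% CO2. Blue fluorescence was read at Ex/Em 405/460 nm and expressed relative to triamterene.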

[8] = qHTS assay to test for compound auto fluorescence at 590 nm (red) in HEK293 cells (AID 720679)
How it was run: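 HEK293 cells (2,000/well, medium with 10% dialyzed FBS) attached for 4-5 hr at 37C, received 23 nL compound and were incubated overnight at 37C, 5% CO2. Red fluorescence was then read at 540/590nm Ex/Em, referenced to Rose Bengal sodium.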

[9] = qHTS assay to test for compound auto fluorescence at 535 nm (green) in HEK293 cells (AID 720680)
[10] = qHTS assay to test for compound auto fluorescence at 460 nm (blue) in HEK293 cell free culture (AID 720681)
How it was run: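 Compounds were added to cell-free DMEM with 10% FBS and fluorescence read directly. The blue channel used 405 nm excitation and 460 nm emission, with triamterene as the reference fluorophore.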

[11] = qHTS assay to test for compound auto fluorescence at 535 nm (green) in HEK293 cell free culture (AID 720682)
How it was run: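 Measurement is a direct plate read of green fluorescence (485 nm in, 535 nm out) after compound addition to serum-supplemented DMEM lacking cells, with fluorescein used to express intensities.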

[12] = qHTS assay to test for compound auto fluorescence at 590 nm (red) in HEK293 cell free culture (AID 720683)
How it was run: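 Cell-free wells of DMEM with 10% FBS received compound, and intrinsic fluorescence was read at excitation/emission 540/590 nm. Values expressed as equivalence to Rose Bengal sodium.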

[13] = qHTS assay to test for compound auto fluorescence at 590 nm (red) in HepG2 cell free culture (AID 720684)
How it was run: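 Rose Bengal sodium served as the reference for red signal. Test compounds were dispensed into serum-containing MEM (10% FBS) without cells, and plates were read at 540/590 nm.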

[14] = qHTS assay to test for compound auto fluorescence at 535 nm (green) in HepG2 cell free culture (AID 720686)
[15] = qHTS assay to test for compound auto fluorescence at 460 nm (blue) in HepG2 cell free culture (AID 720685)
How it was run: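 Cell-free plates of MEM plus 10% FBS received 23 nL compound or DMSO vehicle; blue-channel (405/460 nm) intensity scored against triamterene as reference fluorophore.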

[16] = qHTS assay to test for compound auto fluorescence at 460 nm (blue) in HepG2 cells (AID 720687)
How it was run: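 HepG2 cells in MEM with 10% FBS, attached overnight at 37 C, were exposed to compound or DMSO for 1 hr at 37 C, 5% CO2. Blue fluorescence was read at 405/460 nm, with triamterene as reference fluorophore.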

[17] = qHTS assay for small molecule disruptors of the mitochondrial membrane potential (AID 720635)
How it was run: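 HepG2 cells exposed to compound 1 hr at 37C, then Mito-MPS dye 30 min. Ratio read of aggregate (540/590 nm) versus monomer (490/535 nm) fluorescence.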

[18] = biological target: Glucocorticoid receptor (Homo sapiens) (UniProt P04150); experiment: qHTS assay to identify small molecule agonists of the glucocorticoid receptor (GR) signaling pathway (AID 720691; active means well fitted activation curve with a large enough effect in the signal ratio in the repeat runs, not every such curve was filed as active; the % refers to the signal ratio)
Glucocorticoid receptor (Homo sapiens), sequence (P04150 whole entry, looked up): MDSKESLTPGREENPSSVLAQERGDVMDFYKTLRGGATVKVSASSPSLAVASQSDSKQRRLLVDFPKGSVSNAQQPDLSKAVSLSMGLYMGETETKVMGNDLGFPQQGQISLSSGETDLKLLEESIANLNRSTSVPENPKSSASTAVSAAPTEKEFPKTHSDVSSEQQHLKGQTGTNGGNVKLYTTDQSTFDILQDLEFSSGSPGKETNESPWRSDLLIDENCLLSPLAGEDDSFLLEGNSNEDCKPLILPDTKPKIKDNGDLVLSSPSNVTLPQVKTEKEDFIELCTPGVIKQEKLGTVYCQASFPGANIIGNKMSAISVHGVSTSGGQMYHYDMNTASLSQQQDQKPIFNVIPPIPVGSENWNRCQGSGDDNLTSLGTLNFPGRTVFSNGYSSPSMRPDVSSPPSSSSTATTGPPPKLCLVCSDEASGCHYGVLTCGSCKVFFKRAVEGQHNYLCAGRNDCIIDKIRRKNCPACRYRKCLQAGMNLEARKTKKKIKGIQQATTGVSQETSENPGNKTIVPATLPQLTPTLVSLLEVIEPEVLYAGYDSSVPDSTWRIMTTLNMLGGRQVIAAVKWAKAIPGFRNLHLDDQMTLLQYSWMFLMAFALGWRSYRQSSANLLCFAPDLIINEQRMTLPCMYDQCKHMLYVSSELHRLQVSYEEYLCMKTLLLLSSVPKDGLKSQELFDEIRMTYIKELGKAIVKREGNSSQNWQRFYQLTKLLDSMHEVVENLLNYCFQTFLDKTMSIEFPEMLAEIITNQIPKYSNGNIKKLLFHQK
How it was run: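 Measures GR pathway activation through a GRE-beta-lactamase reporter stably integrated in HeLa cells, with 18 h compound treatment at 37 C and fluorescence detection using a FRET substrate.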

[19] = biological target: Glucocorticoid receptor (Homo sapiens) (UniProt P04150); experiment: qHTS assay to identify small molecule antagonists of the glucocorticoid receptor (GR) signaling pathway (AID 720692; active means well fitted inhibition curve with a large enough effect in the signal ratio in the repeat runs, not every such curve was filed as active; the % refers to the signal ratio)
How it was run: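 Tox21 10K library screened in concentration-response for blockade of dexamethasone (5 nM final)-induced GRE-bla reporter activity in HeLa cells; 18 h treatment, fluorescence read.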

[20] = qHTS assay for small molecule disruptors of the mitochondrial membrane potential - cell viability (AID 720634; calls by dose curve;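 further: human HepG2 liver cancer cells; series mostly up to about 83 µM; nearly all actives have a fitted effect of over 20% in size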)
How it was run: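 In this qHTS format, HepG2 cells plated overnight were pinned with compound, incubated 1 hr, and assayed for ATP luminescence with CellTiter-Glo after m-MPI dye addition.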
On the % scale 0 is the no-effect control and ±100 the full control effect.

C=Cc1ccccc1
inactive: Potency [1] | Potency [2] | Potency [3] | Potency [4] | outcome [5] | outcome [6] | outcome [7] | outcome [8] | outcome [9] | outcome [10] | outcome [11] | outcome [12] | outcome [13] | outcome [14]

COC(C)CCO (configuration not stated)
inactive: Potency [1] | Potency [2] | Potency [3] | Potency [4] | outcome [5] | outcome [6] | outcome [7] | outcome [8] | outcome [9] | outcome [10] | outcome [11] | outcome [12] | outcome [15] | outcome [14] | outcome [16]

O=C(O[C@@H](C(=O)O)[C@@H](OC(=O)c1ccccc1)C(=O)O)c1ccccc1
inactive: Potency [1] | Potency [2] | Potency [3] | Potency [4] | Potency [17] | outcome [5] | outcome [6] | outcome [7] | outcome [9] | outcome [10] | outcome [11] | outcome [12] | outcome [13] | outcome [15] | outcome [14] | Potency [18] | Potency [19]

O=C1CCN(c2ccccc2)N1
inactive: Potency [1] | Potency [2] | Potency [3] | Potency [20] | Potency [17] | outcome [5] | outcome [6] | outcome [7] | outcome [8] | outcome [10] | outcome [11] | outcome [12] | outcome [13] | outcome [15] | outcome [14] | Potency [18] | Potency [19]

CN(C)C(=O)NC1(c2ccccc2)CCN(CCC[C@]2(c3ccc(Cl)c(Cl)c3)CCCN(C(=O)c3ccccc3)C2)CC1
inactive: Potency [1] | Potency [2] | Potency [3] | Potency [4] | fluorescence, relative to Rose Bengal [5] -0.128% [at 18.6 µM] | fluorescence, % of fluorescein control [6] 0.0153% [at 18.6 µM] | fluorescence, % of triamterene [7] -0.0808% [at 18.6 µM] | fluorescence, % of fluorescent control [8] -0.621% [at 18.6 µM] | fluorescence, % of fluorescein [9] -0.116% [at 18.6 µM] | activity change [11] 0.0134% [at 18.6 µM] | fluorescence, % of Rose Bengal [13] -0.0596% [at 18.6 µM] | fluorescence, % of fluorescent control [15] -0.114% [at 18.6 µM] | fluorescence, % of fluorescent control [16] -0.0586% [at 18.6 µM] | Potency [18] | Potency [19]

C=CC1CO1 (configuration not stated)
inactive: Potency [1] | Potency [2] | Potency [3] | Potency [4] | Potency [17] | outcome [5] | outcome [6] | outcome [7] | outcome [8] | outcome [10] | outcome [11] | outcome [12] | outcome [13] | outcome [14] | Potency [18]

ClC(Cl)Cl
inactive: Potency [1] | Potency [3] | Potency [4] | Potency [20] | Potency [17] | outcome [5] | outcome [6] | outcome [7] | outcome [8] | outcome [9] | outcome [10] | outcome [11] | outcome [12] | outcome [13] | outcome [15] | outcome [14] | outcome [16] | Potency [18] | Potency [19]
